Experimental data from PubChem BioAssay AID1159580 (chemical genetic matrix, 2015).
About 2,000 (36%) of roughly 5,500 compounds were called active. About 18% were inconclusive and are not listed. The list shows a part of the results. Unmarked numbers belong to inactive results. Cut-off read from the data, not from the text of the source: active = normalized growth mostly below about 0.91 (no sharp cut-off); inconclusive = no clear call, values can overlap the other calls; inactive = mostly above about 0.92.

Assay: chemical genetic growth profiling, strain panel (AID 1159580);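 note: tested at 20 µM; growth read once vehicle control cultures reached saturation at 30 °C; 1 = growth at the plate median or of vehicle wells; lower values mean less growth of the strain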
Conditions: growth OD

## COc1ccc(-c2cc(=O)c3ccccc3o2)cc1
S. cerevisiae deletion strains, locus YJR066W, strain TOR1, hits give low values
  normalized growth: 0.873
S. cerevisiae deletion strains, locus YKL009W, strain mrt4, hits give low values
  normalized growth: 0.824 (active)
S. cerevisiae deletion strains, locus YKL068W, hits give low values
  normalized growth: 0.93 (active)
S. cerevisiae deletion strains, locus YKL085W, strain MDH1 (second series), hits give low values
  normalized growth: 0.914 (active)
S. cerevisiae deletion strains, locus YKL085W, strain MDH1, hits give low values
  normalized growth: 0.914 (active)
S. cerevisiae deletion strains, locus YKL160W, strain elf1, hits give low values
  normalized growth: 0.742 (active)
S. cerevisiae deletion strains, locus YKR001C, strain vps1, hits give low values
  normalized growth: 0.354 (active)
S. cerevisiae deletion strains, locus YKR026C, strain gcn3, hits give low values
  normalized growth: 0.92 (active)
S. cerevisiae deletion strains, locus YKR091W, strain srl3, hits give low values
  normalized growth: 0.93 (active)
S. cerevisiae deletion strains, locus YLL001W, strain dnm1, hits give low values
  normalized growth: 0.763 (active)
S. cerevisiae deletion strains, locus YLL026W, hits give low values
  normalized growth: 0.9 (active)
S. cerevisiae deletion strains, locus YLL041C, strain sdh2, hits give low values
  normalized growth: 0.927 (active)
S. cerevisiae deletion strains, locus YLR027C, strain aat2, hits give low values
  normalized growth: 0.84 (active)
S. cerevisiae deletion strains, locus YLR039C, strain RIC1, hits give low values
  normalized growth: 0.405 (active)
S. cerevisiae deletion strains, locus YLR058C, strain SHM2, hits give low values
  normalized growth: 0.741 (active)
S. cerevisiae deletion strains, locus YLR102C, strain apc9, hits give low values
  normalized growth: 0.916 (active)
S. cerevisiae deletion strains, locus YLR113W, strain HOG1, hits give low values
  normalized growth: 1.06
S. cerevisiae deletion strains, locus YLR221C, strain rsa3, hits give low values
  normalized growth: 0.749 (active)
S. cerevisiae deletion strains, locus YLR258W, strain gsy2, hits give low values
  normalized growth: 0.823 (active)
S. cerevisiae deletion strains, locus YLR262C, strain YPT6 (second series), hits give low values
  normalized growth: 0.538 (active)
S. cerevisiae deletion strains, locus YLR262C, strain YPT6, hits give low values
  normalized growth: 0.406 (active)
S. cerevisiae deletion strains, locus YLR268W, strain sec22, hits give low values
  normalized growth: 0.727 (active)
S. cerevisiae deletion strains, locus YLR320W, strain mms22, hits give low values
  normalized growth: 0.449 (active)
S. cerevisiae deletion strains, locus YLR330W, strain CHS5, hits give low values
  normalized growth: 0.659 (active)
S. cerevisiae deletion strains, locus YLR342W, strain FKS1 (second series), hits give low values
  normalized growth: 0.512 (active)
S. cerevisiae deletion strains, locus YLR342W, strain FKS1, hits give low values
  normalized growth: 0.861 (active)
S. cerevisiae deletion strains, locus YLR357W, strain rsc2, hits give low values
  normalized growth: 1.03
S. cerevisiae deletion strains, locus YLR370C, strain arc18, hits give low values
  normalized growth: 0.922
S. cerevisiae deletion strains, locus YLR371W, strain rom2, hits give low values
  normalized growth: 0.834 (active)
S. cerevisiae deletion strains, locus YLR384C, strain iki3, hits give low values
  normalized growth: 0.916 (active)
S. cerevisiae deletion strains, locus YLR418C, strain cdc73, hits give low values
  normalized growth: 0.612 (active)
S. cerevisiae deletion strains, locus YML016C, strain PPZ1, hits give low values
  normalized growth: 0.89 (active)
S. cerevisiae deletion strains, locus YML032C, strain rad52, hits give low values
  normalized growth: 0.697 (active)
S. cerevisiae deletion strains, locus YML120C, strain ndi1, hits give low values
  normalized growth: 0.785 (active)
S. cerevisiae deletion strains, locus YML124C, strain tub3, hits give low values
  normalized growth: 0.922 (active)
S. cerevisiae deletion strains, locus YMR058W, strain fet3, hits give low values
  normalized growth: 0.804 (active)
S. cerevisiae deletion strains, locus YMR078C, strain ctf18, hits give low values
  normalized growth: 0.753 (active)
S. cerevisiae deletion strains, locus YMR125W, strain sto1, hits give low values
  normalized growth: 0.932
S. cerevisiae deletion strains, locus YMR129W, hits give low values
  normalized growth: 0.92 (active)
S. cerevisiae deletion strains, locus YMR205C, strain PFK2, hits give low values
  normalized growth: 0.668 (active)
S. cerevisiae deletion strains, locus YMR223W, strain ubp8, hits give low values
  normalized growth: 0.784 (active)
S. cerevisiae deletion strains, locus YMR231W, strain pep5, hits give low values
  normalized growth: 0.921 (active)
S. cerevisiae deletion strains, locus YMR307W, strain GAS1, hits give low values
  normalized growth: 0.397 (active)
S. cerevisiae deletion strains, locus YNL067W, strain RPL9B, hits give low values
  normalized growth: 0.688 (active)
S. cerevisiae deletion strains, locus YNL071W, strain lat1, hits give low values
  normalized growth: 0.48 (active)
S. cerevisiae deletion strains, locus YNL153C, strain GIM3, hits give low values
  normalized growth: 0.615 (active)
S. cerevisiae deletion strains, locus YNL183C, strain NPR1, hits give low values
  normalized growth: 0.874
S. cerevisiae deletion strains, locus YNL209W, strain ssb2, hits give low values
  normalized growth: 0.873 (active)
S. cerevisiae deletion strains, locus YNL233W, strain BNI4, hits give low values
  normalized growth: 0.629 (active)
S. cerevisiae deletion strains, locus YNL248C, strain rpa49, hits give low values
  normalized growth: 0.833 (active)
S. cerevisiae deletion strains, locus YNL250W, strain rad50, hits give low values
  normalized growth: 0.921
S. cerevisiae deletion strains, locus YNL271C, strain bni1, hits give low values
  normalized growth: 0.884 (active)
S. cerevisiae deletion strains, locus YNL298W, strain CLA4, hits give low values
  normalized growth: 0.881 (active)
S. cerevisiae deletion strains, locus YNL307C, strain MCK1, hits give low values
  normalized growth: 0.136 (active)
S. cerevisiae deletion strains, locus YNL322C, strain KRE1 (second series), hits give low values
  normalized growth: 0.902 (active)
S. cerevisiae deletion strains, locus YNL322C, strain KRE1, hits give low values
  normalized growth: 0.792 (active)
S. cerevisiae deletion strains, locus YNR049C, strain mso1, hits give low values
  normalized growth: 0.914 (active)
S. cerevisiae deletion strains, locus YNR052C, strain pop2, hits give low values
  normalized growth: 0.853 (active)
S. cerevisiae deletion strains, locus YOL012C, strain htz1
  normalized growth: 0.926
S. cerevisiae deletion strains, locus YOL147C, strain pex11, hits give low values
  normalized growth: 0.819 (active)
S. cerevisiae deletion strains, locus YOR001W, strain rrp6, hits give low values
  normalized growth: 0.809 (active)
S. cerevisiae deletion strains, locus YOR061W, strain CKA2, hits give low values
  normalized growth: 0.851 (active)
S. cerevisiae deletion strains, locus YOR069W, strain VPS5, hits give low values
  normalized growth: 0.729 (active)
S. cerevisiae deletion strains, locus YOR070C, strain gyp1, hits give low values
  normalized growth: 0.818 (active)
S. cerevisiae deletion strains, locus YOR080W, strain dia2, hits give low values
  normalized growth: 0.906 (active)
S. cerevisiae deletion strains, locus YOR083W, strain WHI5, hits give low values
  normalized growth: 0.71 (active)
S. cerevisiae deletion strains, locus YOR106W, strain vam3, hits give low values
  normalized growth: 0.733 (active)
S. cerevisiae deletion strains, locus YOR136W, strain idh2, hits give low values
  normalized growth: 0.895 (active)
S. cerevisiae deletion strains, locus YOR144C, strain elg1, hits give low values
  normalized growth: 0.911 (active)
S. cerevisiae deletion strains, locus YOR184W, strain ser1, hits give low values
  normalized growth: 0.474 (active)
S. cerevisiae deletion strains, locus YOR231W, strain MKK1, hits give low values
  normalized growth: 0.991
S. cerevisiae deletion strains, locus YOR265W, strain rbl2, hits give low values
  normalized growth: 0.879 (active)
S. cerevisiae deletion strains, locus YOR270C, strain vph1, hits give low values
  normalized growth: 0.328 (active)
S. cerevisiae deletion strains, locus YOR290C, strain snf2, hits give low values
  normalized growth: 0.689 (active)
S. cerevisiae deletion strains, locus YOR316C, strain cot1, hits give low values
  normalized growth: 0.925
S. cerevisiae deletion strains, locus YPL051W, strain arl3, hits give low values
  normalized growth: 0.674 (active)
S. cerevisiae deletion strains, locus YPL078C, strain atp4, hits give low values
  normalized growth: 0.695 (active)
S. cerevisiae deletion strains, locus YPL106C, strain sse1, hits give low values
  normalized growth: 1.05
S. cerevisiae deletion strains, locus YPL240C, strain hsp82, hits give low values
  normalized growth: 0.893 (active)
S. cerevisiae deletion strains, locus YPL241C, strain CIN2, hits give low values
  normalized growth: 0.839 (active)
S. cerevisiae deletion strains, locus YPL256C, strain CLN2, hits give low values
  normalized growth: 1.02
S. cerevisiae deletion strains, locus YPR119W, strain clb2, hits give low values
  normalized growth: 0.93 (active)
S. cerevisiae deletion strains, locus YPR141C, strain kar3, hits give low values
  normalized growth: 0.94
S. cerevisiae deletion strains, locus YPR163C, strain tif3, hits give low values
  normalized growth: 0.543 (active)
S. cerevisiae deletion strains, locus YPR167C, strain met16, hits give low values
  normalized growth: 0.727 (active)
S. cerevisiae deletion strains, strain wtn01, hits give low values
  normalized growth: 0.816 (active)
S. cerevisiae strains, strain wild type, hits give low values
  normalized growth: 0.682 (active)
